An excerpt weighted towards active compounds, which were near 12% of everything screened.
JMJD2A Tudor inh – inhibitors of human JMJD2A Tudor domain; O75164; AlphaScreen JMJD2A-Tudor / H3K4me3 peptide binding; Potency, µM (series often up to 114 µM), without a hit: top-dose activity change, negative = inhibition, most hits filed as inhibitors; 4.4% of 390,000 active; AID 504339; also: % is scaled to controls: 0 for no effect and ±100 for the full control effect; nearly all actives have a fitted effect of over 50% in size
BAZ2B inh – blocks human BAZ2B. AlphaScreen BAZ2B-H3K14Ac peptide displacement. Potency, µM (highest dose often 114 µM), inactives show at the highest dose activity change, negative = inhibition, most hits filed as inhibitors. AID 504333. 4.4% of 360,000 active; also: % is scaled to controls: 0 for no effect and ±100 for the full control effect; nearly all actives have a fitted effect of over 60% in size
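AlphaScreen displacement of biotin-H3(5-23)K14Ac peptide (50 nM final) from BAZ2B (50 nM final) in PBS pH 7.4, 0.01% Tween-20; complex preformed 30 min RT, then compounds (top 110 uM) 30 min RT, beads 20 min dark.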
HP1b binding inh – inhibitors of HP1-beta chromodomain binding to methylated histone tails | P83916 | AID 540317 | 0.56% of 390,000 active | AlphaScreen HP1-beta / biotin-H3K9me3 peptide binding | Potency, µM (series often up to 114 µM), inactives show at the top dose activity change, negative = inhibition, most hits filed as inhibitors; also: nearly all actives have a fitted effect of over 70% in size
Target sequence (P83916 whole entry, looked up): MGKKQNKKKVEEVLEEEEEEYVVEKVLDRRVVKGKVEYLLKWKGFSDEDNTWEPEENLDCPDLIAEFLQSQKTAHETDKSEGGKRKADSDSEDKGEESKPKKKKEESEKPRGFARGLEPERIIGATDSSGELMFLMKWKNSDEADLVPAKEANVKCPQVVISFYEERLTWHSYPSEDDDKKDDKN
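HP1-beta protein (50 nM final) preincubated 30 min at room temperature with biotinylated H3(1-18)K9me3 peptide (50 nM) in PBS pH 7.4, 0.01% Tween-20, then compound added for 30 min. AlphaScreen streptavidin donor/nickel chelate acceptor beads (10 ug/mL final), 30 min dark, luminescence read.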
TDP1 inh – blocks human tyrosyl-DNA phosphodiesterase 1. Potency, µM (titrated, usually from 130 µM), inactives show at the highest dose activity change, negative = inhibition, most hits filed as inhibitors. Q9NUW8. recombinant TDP1, AlphaScreen DNA substrate cleavage. 0.28% of 350,000 active; also: % is scaled to controls: 0 for no effect and ±100 for the full control effect; nearly all actives have a fitted effect of over 40% in size
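Signal: AlphaScreen proximity between streptavidin donor and anti-FITC acceptor beads on intact substrate. Reaction: Tdp1 1 nM, substrate 15 nM final, 5 min RT after 15 min compound preincubation.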
Sfp inh – Sfp phosphopantetheinyl transferase inhibition | Biochemical Sfp PPTase activity, qHTS | Potency, µM, for the others: largest response in the series, negative = inhibition, usual class: inhibitors | 3.5% of 310,000 active | AID 1490;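 also: the enzyme is Sfp with the accession as filed and its product quenches rhodamine fluorescence; 0% = enzyme reaction without inhibitor and -100% = no enzyme wells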
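Buffer: 50 mM Hepes-Na pH 7.6, 10 mM MgCl2, 0.01% Nonidet P-40, 0.01% BSA. Enzyme 15 nM, pre-exposed to compound 15 min; substrates then added and fluorescence change tracked over 30 min.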
G9a block – G9a (human) methyltransferase inhibition. G9a H3K9 monomethylation, AlphaScreen, 2 h. Potency, µM (series often up to 102 µM), for the others: top-dose activity, negative = inhibition, most hits filed as inhibitors. 8.8% of 350,000 active; also: % is scaled to controls: 0 for no effect and ±100 for the full control effect; nearly all actives have a fitted effect of over 75% in size
Target sequence (Q96KQ7 913-1193 limits assumed): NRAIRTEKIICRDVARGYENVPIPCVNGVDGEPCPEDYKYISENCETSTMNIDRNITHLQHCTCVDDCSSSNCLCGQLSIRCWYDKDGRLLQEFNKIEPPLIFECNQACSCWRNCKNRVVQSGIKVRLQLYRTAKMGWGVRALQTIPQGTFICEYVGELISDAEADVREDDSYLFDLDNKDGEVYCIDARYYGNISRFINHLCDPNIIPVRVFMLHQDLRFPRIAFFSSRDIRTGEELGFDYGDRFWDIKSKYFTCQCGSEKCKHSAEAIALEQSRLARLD
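G9a (20 nM) was preincubated 15 min with compound, then reacted 2 h at room temperature with 500 nM biotin-H3K9 peptide and 20 µM SAM. Monomethyl-H3K9 detected by AlphaScreen using anti-H3K9me1 antibody.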
Active calls of the source: *; [ ] = dose if it differs, or a comment. Calls follow the shape of the dose curve; as a rule, active = well fitted curve in the direction sought with a large enough effect; inconclusive = small, poorly fitted or top-dose-only effect, or another doubt; inactive = no such curve, though single readings can be large; an effect the other way counts as inactive or inconclusive. Potency is read from the fitted curve at half-maximal effect.

For CCOc1cccc(C(=O)NC(=S)Nc2ccc(N3CCCC3)cc2)c1 the results were JMJD2A Tudor inh inconclusive, BAZ2B inh 8.91µM*, HP1b binding inh 14.1µM*, TDP1 inh 12.6%, Sfp inh inconclusive and G9a block inconclusive.
For CC(C)C(OC(=O)C1=Cc2ccccc2OC1)C(=O)NCC1CCCO1 (configuration not stated) the results were JMJD2A Tudor inh 50.1µM* and HP1b binding inh inconclusive.
`COC(=O)c1ccc(C)c(NC(=O)C(CCSC)NC(=O)c2cc(OC)c(OC)c(OC)c2)c1` (configuration not stated) gave JMJD2A Tudor inh -3.5%, BAZ2B inh 1.7%, HP1b binding inh -14.1%, Sfp inh 18.1% and G9a block 10.9%.
Screening Nc1cnn(Cc2ccccc2F)c1 returned JMJD2A Tudor inh 50.1µM*, BAZ2B inh 39.8µM*, HP1b binding inh inconclusive, TDP1 inh 6.0%, Sfp inh 7.5% and G9a block inconclusive.
`O=C(NCCN1CCOCC1)c1ccc2c(c1)N(Cc1ccccc1)CCS2` gave JMJD2A Tudor inh inconclusive, BAZ2B inh -32.3%, HP1b binding inh -21.4%, TDP1 inh 3.7%, Sfp inh -1.5% and G9a block 50.1µM*.
Screening CCN1CCN(Cc2ccc(NC(=O)c3ccc(C)c(/C=C/c4cnc(Nc5cc(N6CCNCC6)nc(C)n5)cn4)c3)cc2C(F)(F)F)CC1 returned JMJD2A Tudor inh 79.4µM*, BAZ2B inh inconclusive, HP1b binding inh inconclusive, Sfp inh 56.2µM* and G9a block 28.2µM*.
`COc1ccc(S(=O)(=O)NC2CCCCC2)cc1-n1cnnn1` gave JMJD2A Tudor inh 79.4µM*, BAZ2B inh -25.5%, HP1b binding inh -4.9%, TDP1 inh 5.1%, Sfp inh 8.1% and G9a block -3.3%.
For O=c1c2ccccc2nc2n1CCCCC2 the results were JMJD2A Tudor inh -23.2%, BAZ2B inh 5.4%, HP1b binding inh 17.0%, TDP1 inh 4.9%, Sfp inh 21.1% and G9a block 8.6%[59 µM].
`CN(C(=O)COC(=O)c1ccccc1Cc1ccccc1)c1c(N)n(Cc2ccccc2)c(=O)[nH]c1=O` gave JMJD2A Tudor inh -15.9%, BAZ2B inh 4.6%, HP1b binding inh 17.7%, TDP1 inh -5.6%[0.505 µM] and G9a block 50.1µM*.
`COc1cccc(C(=O)NCCS(=O)(=O)NCCc2ccccc2)c1` gave JMJD2A Tudor inh -2.9%, BAZ2B inh 6.2%, HP1b binding inh 22.6%, TDP1 inh -4.3%[0.505 µM] and G9a block 44.7µM*.
CCOc1ccc(C(=O)N2CCC(c3noc(-c4ccc(S(=O)(=O)N5CCCC5)cc4)n3)CC2)cc1 was read as JMJD2A Tudor inh -24.5%, BAZ2B inh -12.4%, HP1b binding inh 35.0%, TDP1 inh 4.7% and G9a block 4.2%[59 µM].
For CCn1ncc(NC(=S)NCCc2ccccc2)c1C(N)=O the results were JMJD2A Tudor inh -17.7%, BAZ2B inh -16.0%, HP1b binding inh 23.9%, TDP1 inh 2.6%, Sfp inh -10.1% and G9a block -45.6%.
For CN(C)S(=O)(=O)c1cccc(C(=O)OCC(=O)Nc2ccccc2OC(F)F)c1 the results were JMJD2A Tudor inh 79.4µM*, BAZ2B inh 5.5%, HP1b binding inh inconclusive, TDP1 inh 2.5%, Sfp inh 12.4% and G9a block 10.0%.
Cc1ccc(NC(=S)N2CCC(NC(=O)c3ccc(C)cc3)CC2)cc1 was read as JMJD2A Tudor inh -18.2%, BAZ2B inh -1.0%, HP1b binding inh -4.8%, TDP1 inh 0.5%, Sfp inh 9.0% and G9a block 79.4µM*.
`CCOc1cc(CNC(=O)c2cc(-c3ccccc3)n[nH]2)cc(OCC)c1OCC` gave JMJD2A Tudor inh -13.8%, BAZ2B inh -17.9%, HP1b binding inh 18.3%, TDP1 inh 2.8% and G9a block 9.1%[59 µM].
CC1CCN(C(=O)Cn2c(=O)n(Cc3ccco3)c(=O)c3sccc32)CC1 was read as JMJD2A Tudor inh -4.5%, BAZ2B inh -22.0%, HP1b binding inh 18.3%, Sfp inh 7.0% and G9a block -0.4%.
`COc1ccccc1CNC(=O)CCn1cnc2ccccc2c1=O` gave JMJD2A Tudor inh 56.2µM*, BAZ2B inh 50.1µM*, HP1b binding inh inconclusive and G9a block 15.8µM*.
For CCn1c2ccccc2c2cc(NC(=O)c3cc(OC)cc(OC)c3)ccc21 the results were JMJD2A Tudor inh -21.5%, BAZ2B inh -9.8%, HP1b binding inh 18.7%, TDP1 inh 1.9%, Sfp inh 29.5% and G9a block 15.4%.
For Cn1c2ccccc2c2cc(C(=O)N3CCOCC3)sc21 the results were JMJD2A Tudor inh 2.4%, BAZ2B inh -24.7%, HP1b binding inh 19.7%, TDP1 inh -3.9%, Sfp inh 44.7µM* and G9a block inconclusive.
For Cn1cccc1C(=O)C(=O)Nc1cc(Cl)cc(Cl)c1 the results were JMJD2A Tudor inh 15.8µM*, BAZ2B inh 4.2%, HP1b binding inh -3.2%, TDP1 inh -5.3%, Sfp inh 3.4% and G9a block 14.5%.
For CCOc1ccc(C(c2nnnn2Cc2ccccc2)N2CCN(C(=O)c3ccco3)CC2)cc1 (configuration not stated) the results were JMJD2A Tudor inh -29.7% and HP1b binding inh 7.0%.
Screening CCc1n[nH]c(=S)n1/N=C/c1ccc(NC(C)=O)cc1 returned JMJD2A Tudor inh 5.01µM*, BAZ2B inh inconclusive, HP1b binding inh -23.7%, TDP1 inh 5.1%, Sfp inh -12.9% and G9a block 8.91µM*.
For COc1ccccc1N1CCN(CCCNC(=O)c2cnn(-c3ccccc3)c2C2CCN(C(=O)OC(C)(C)C)CC2)CC1 the results were JMJD2A Tudor inh -25.9%, BAZ2B inh 1.2%[57.1 µM], HP1b binding inh -13.6%, TDP1 inh 0.0% and G9a block -9.0%[59 µM].
S=C(c1ccc(-c2ccccc2Cl)o1)N1CCCCC1 was read as JMJD2A Tudor inh inconclusive, BAZ2B inh inconclusive, HP1b binding inh inconclusive, TDP1 inh 0.0%, Sfp inh 39.8µM* and G9a block inconclusive.
For Cc1cccc(C)c1NC(=S)Nc1ccccc1C(=O)NCc1ccco1 the results were JMJD2A Tudor inh -20.6%, BAZ2B inh -35.5%, HP1b binding inh 11.5%, TDP1 inh 8.1%, Sfp inh -12.7% and G9a block -3.6%[59 µM].
Screening Clc1ccc(/C(Cc2nc3ccccc3[nH]2)=N\Nc2ccccc2)cc1 returned JMJD2A Tudor inh inconclusive, BAZ2B inh inconclusive, HP1b binding inh -11.3%, Sfp inh -3.0% and G9a block 7.08µM*.
CCN1CCc2c(C#N)c(N3CCOCC3)nc(NCc3ccccc3)c2C1 was read as JMJD2A Tudor inh -19.9%, BAZ2B inh inconclusive, HP1b binding inh 2.7%, TDP1 inh 3.3%, Sfp inh 7.3% and G9a block inconclusive.

Source: PubChem (National Center for Advancing Translational Sciences (NCATS))
